In the supplement of paper PMC10105736:
A number with no mark means an inactive call.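 Rule for the calls: active = MAPPIT score above the 99th percentile of random reference set scores in the same batch; inactive = at or below it.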

Columns and labels:
Experiment in all cases: MAPPIT interaction score (arbitrary units); higher = stronger binary interaction signal, active = hit call of the paper
CG2772 = settings: pair source set: RRS
CG2852 = settings: pair source set: Lit-BM-16
CG2991 = settings: MAPPIT configuration: N-N; pair source set: RRS
CG30349 = settings: MAPPIT configuration: N-N; pair source set: Curagen_low_conf
CG30472 = settings: pair source set: RRS
CG3085 = settings: MAPPIT configuration: N-C; pair source set: screen_3
CG8281 = settings: MAPPIT configuration: N-N; pair source set: screen_1
Gale = settings: MAPPIT configuration: N-N; pair source set: DPIM
PHDP = settings: MAPPIT configuration: N-N; pair source set: Finley_Y2H
Vsx2 = settings: MAPPIT configuration: N-N; pair source set: Finley_Y2H
eco = settings: MAPPIT configuration: N-N; pair source set: screen_1
CG31121 = settings: MAPPIT configuration: N-N; pair source set: Curagen_high_conf
CG31523 = settings: MAPPIT configuration: N-C; pair source set: screen_3
EMC5 = settings: MAPPIT configuration: N-C; pair source set: screen_3
RNASEK = settings: MAPPIT configuration: N-C; pair source set: screen_3
CG31550 = settings: MAPPIT configuration: N-N; pair source set: Lit-BS-16
GstE2 = settings: MAPPIT configuration: N-N; pair source set: Finley_Y2H
PAN3 = settings: MAPPIT configuration: N-N; pair source set: Lit-BS-16
Rbp6 = settings: MAPPIT configuration: N-N; pair source set: Finley_Y2H
CG31600 = settings: MAPPIT configuration: N-C; pair source set: screen_4
CG32182 = settings: MAPPIT configuration: N-N; pair source set: RRS
CG32425 = settings: MAPPIT configuration: N-C; pair source set: screen_3
CG5327 = settings: MAPPIT configuration: N-C; pair source set: screen_3
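Note: HEK293T cells with Epo stimulation, STAT-responsive firefly luciferase reporter, fold induction versus unstimulated cells divided by the larger fold induction of two negative controls lacking either bait or prey.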

B1: okr (protein)
chain: MRRSLAPSQRGPLRPESRHSFTPPLLKKNKRSCQQELEREQELDRRRLGALRDASNTSELPLPIRFTANSEYELAIAKVLARKFKVPMDNYVPDYGGKRVLGVRRCISRRPLHDPMACNALVLFHPPAYTEHERMGMDPTKVLVHVVVDPLLSNILRPHQREGVRFMYECVEGKRGNFNGCIMADEMGLGKTLQCVTLVWTLLRQGPECKPTINKAIVVSPSSLVKNWEKEFTKWLHGRLLCLPMEGGTKENTIRALEQFSMTSARLGTPVLLISYETFRIYAEILCKYEVGMVICDEGHRLKNSDNLTYQALMGLKTKRRVLLSGTPIQNDLTEYYSLVNFVNPEMLGTAAVFKRNFESAILRGQNTDSTEQERQRAIEKTQELIGLVDQCIIRRTNQILTKYLPVKFEMVICAKLTAIQLELYTNFLKSDQVRRSLADCNEKASLTALADITTLKKICSHPDLIYEKLTAREKGFENSQNVLPSNYKPKDLNPELSGKFMLLDFMLAAIRAEGNDKVVLISNYTQTLDLFEQLARKRKYGFVRLDGTMSIKKRSKVVDRFNDPESDSFLFMLSSKAGGCGLNLIGANRLFMFDPDWNPANDEQAMARVWRDGQKKPCYIYRLVASGSIEEKILQRQTHKKSLSSTIIDNNESAEKHFTRDDLKDLFTFDANILSDTHDKLKCKRCVQNIQMKPPPEDTDCTSHLSQWYHCSNNRGLPDNILAQAWMDCKCVSFVFHHRSQAQEIVPSAEEEATDQPEEKPESRKRSSTPASDDSADEDFRGF
CG2772; MAPPIT configuration: N-C
  MAPPIT interaction score: -0.364
CG2772; MAPPIT configuration: N-N
  MAPPIT interaction score: -0.357

B2: Pdi (protein)
chain: MKFLICALFLAASYVAASAEAEVKVEEGVLVATVDNFKQLIADNEFVLVEFYAPWCGHCKALAPEYAKAAQQLAEKESPIKLAKVDATVEGELAEQYAVRGYPTLKFFRSGSPVEYSGGRQAADIIAWVTKKTGPPAKDLTSVADAEQFLKDNEIAIIGFFKDLESEEAKTFTKVANALDSFVFGVSSNADVIAKYEAKDNGVVLFKPFDDKKSVFEGELNEENLKKFAQVQSLPLIVDFNHESASKIFGGSIKSHLLFFVSREGGHIEKYVDPLKEIAKKYRDDILFVTISSDEEDHTRIFEFFGMNKEEVPTIRLIKLEEDMAKYKPESDDLSAETIEAFLKKFLDGKLKQHLLSQELPEDWDKNPVKVLVSSNFESVALDKSKSVLVEFYAPWCGHCKQLAPIYDQLAEKYKDNEDIVIAKMDSTANELESIKISSFPTIKYFRKEDNKVIDFNLDRTLDDFVKFLDANGEVADSEPVEETEEEEEAPKKDEL
CG2852; MAPPIT configuration: N-C
  MAPPIT interaction score: -0.281
CG2852; MAPPIT configuration: N-N
  MAPPIT interaction score: 1.74

B3: wda (protein)
chain: MSLPSASNHAHAASPVYSNSNNNKSSASSKKTSSKNDLLRCAVGLLLKQKNYVSNERFRRSDFLLLQNKQQFAVNKMLDTDLHGGNSFTFSNVQVITNNQHTVDQQFGRFSQFVEAQAEPLRLEMKRFYGPMLCHFYLDLLKAREPRGAVELLRKYAHLVAPVDMYDAPPPTKINGCSTTANESTFNIRFAKEAQDTGDTELDYFMRLVQTLSGYTRLEAAESDDTVAHFRSSKYELHTTAVVVNRICAYLQRRGHVLIMNLLYTWLHVHIVENEQRAFSEDHLLGLTDDLEGEDGEDDVVSKPAVTLNTRGDIRPSKSLTEKSNRKRPAEEPNIMLETDIKQEVETDESAELSKLQLNIDACLDTLKSATEQILKSQVELPRFLRISERSRGLTSAHLDPSECHMLAGFDNSAVQLWQLNQSYCRGKSFYRRYPQKRCPWELNNCANQEEETDEDSSDEDVKCSEEERRERNRARHCKYADNSYNEYGGFQLRGHTKGVTDVRFSAHYPLMYSVSKDATMRCWRAHNLHCAAIYRSHNYPIWCLDESPVGQYVVTGSKDLSARLWSLEKEHALIIYAGHTQDVECVAFHPNGNYIATGSADHSVRLWCATSGKLMRVFADCRQAVTQLAFSPDGKMLAAAGEETKVRIFDLAAGAQLAELKDHSASISSLSWSTHNRHLATACSDGTLRLWDIKKLSPMSDNSSAGSSSSATTNRVLTVNSSCQRLVDVFYGTSKTLYCIGT
CG2991
  MAPPIT interaction score: -0.317

B4: kdn (protein)
chain: MSLYRISARKLSEAQKLPNVGAYVRMIAADGKSLRDVLAAKVPQEQERVKNFRKQHGATKMGETTIDMMYGGMRGIKALVTETSVLDADEGIRFRGLSIPECQKVLPAADGGTEPLPEGLFWLLLTGEVPTKSQVQQLSREWAERAALPQHVVTMLNNMPTTLHPMSQFAAAVTALNHDSKFAKAYSDGVHKSKYWEYVYEDSMDLIAKLPVVAATIYCNTYRGGKGSRSIDSSLDWSANFVKMLGYDNAPFTELMRLYLTIHSDHEGGNVSAHTVHLVGSALSDPYLSFAAGLNGLAGPLHGLANQEVLVWLRKLQKEAGNNPSEEQLKEYIWKTLKSGQVVPGYGHAVLRKTDPRYTCQREFALKHLPEDETFQLVSKIYKVVPPILTETGKVKNPWPNVDAHSGVLLQYYGMKEMNYYTVLFGVSRALGVLASLVWDRALGLPIERPKSFSTDLLVKMVQK
CG30349
  MAPPIT interaction score: 0.214

B5: Or43b (protein)
chain: MFGHFKLVYPAPISEPIQSRDSNAYMMETLRNSGLNLKNDFGIGRKIWRVFSFTYNMVILPVSFPINYVIHLAEFPPELLLQSLQLCLNTWCFALKFFTLIVYTHRLELANKHFDELDKYCVKPAEKRKVRDMVATITRLYLTFVVVYVLYATSTLLDGLLHHRVPYNTYYPFINWRVDRTQMYIQSFLEYFTVGYAIYVATATDSYPVIYVAALRTHILLLKDRIIYLGDPSNEGSSDPSYMFKSLVDCIKAHRTMLNFCDAIQPIISGTIFAQFIICGSILGIIMINMVLFADQSTRFGIVIYVMAVLLQTFPLCFYCNAIVDDCKELAHALFHSAWWVQDKRYQRTVIQFLQKLQQPMTFTAMNIFNINLATNINVAKFAFTVYAIASGMNLDQKLSIKE
CG30472; MAPPIT configuration: N-C
  MAPPIT interaction score: 0.0282
CG30472; MAPPIT configuration: N-N
  MAPPIT interaction score: 0.0958

B6: PolZ2 (protein)
chain: MQAEIKADIIVEAMEVLVNHILYVRGIYPSHIFKMKRMYNSPIYVSIFPPLNNYLAGVLKSAQELLRRRELQCLELIVYQKENEKLESYKMQLETQRSGLPAEDHLMEFEQNMRSVIYKISQRLNQAPKLPAGSCQFKVHLHTTQEAFIRFSHDSQYQEFPWLQTQKTESQATGRTVYLLPLARVDDLGLKMDVLIVN
CG3085
  MAPPIT interaction score: 1.42
CG8281
  MAPPIT interaction score: 1.67
Gale
  MAPPIT interaction score: 0.112
PHDP
  MAPPIT interaction score: -0.0614
Vsx2
  MAPPIT interaction score: 0.017
eco
  MAPPIT interaction score: 0.29

B7: Hsc70-5 (protein)
chain: MLRVPKFLPRLARQAGVVPSHMSGASSMFRNLPGASNGISSQLRYKSGEVKGAVIGIDLGTTNSCLAVMEGKQAKVIENAEGARTTPSHVAFTKDGERLVGMPAKRQAVTNSANTFYATKRLIGRRFDDPEVKKDITNLSYKVVKASNGDAWVSSTDGKVYSPSQIGAFILMKMKETAEAYLNTPVKNAVVTVPAYFNDSQRQATKDAGQIAGLNVLRVINEPTAAALAYGMDKTEDKIIAVYDLGGGTFDISILEIQKGVFEVKSTNGDTLLGGEDFDNHIVNFLVAEFKKDSGIDIRKDNIAMQRLKEAAEKAKCELSSSQQTDINLPYLTMDAAGPQHMNLKLTRSKLESLVGDLIKRTIQPCQKALSDAEVSKSEIGEVLLVGGMTRMPKVQSTVQELFGRQPSRSVNPDEAVAVGAAVQGGVLAGDVTDVLLLDVTPLSLGIETLGGVFTRLISRNTTIPTKKSQVFSTASDGQTQVEIKVHQGEREMANDNKLLGSFTLVGIPPAPRGVPQIEVVFDIDANGIVHVSAKDKGTGKEQQIVIQSSGGLSKDEIENMIKKAEEYATADKQKRELIEIVNQGESIVHDTETKMEEFKSQLPAEECEKLKKEIADLRTLLANKETADLEEVRKATSSLQQSSLKLFELAYKKMSAERESNAGAGSSDSSSSSDTSGEAKKEEKN
CG31121
  MAPPIT interaction score: 0.0518

B8: CG33169 (protein)
chain: MRQLKGKVKETRKQKKERKLDNLETQAKIRTVVLPALGVLAVFLVLFVYLKTRPAVLA
CG31523
  MAPPIT interaction score: 0.414
EMC5
  MAPPIT interaction score: -0.647
RNASEK
  MAPPIT interaction score: 0.381

B9: CycB (protein)
chain: MVGTTLKMRGDENASENFKQVQLKKLTVPSMEATTKRAALGDLQNRGISRPIAAKDAAQKDSKDLKLTDALRNAKARVDSHWKKQPLGSTNGNGNGAVPPKVNEGGVSAFLRSNSVRNRVPTKTTVEPTKVTVKSSSSENVNEPTLKREDSNLSKKSLTKLRAALAKPVMGVSGIRREPVAVSRKEAETKKELPETKKDSLEVKKDATRMPLIRGNSAVTTTTSTMPTTMSLSSKRLAGIEDIDANDKENLVLVSEYVNDIYDYLYQVELEQPIHKDHLAGQKEVSHKMRAVLIDWINEVHLQFHLAAETFQLAVAIIDRYLQVVKDTKRTYLQLVGVTALFIATKYEELFPPAIGDFVFITDDTYTARQIRQMELQIFKAIDCNLSRPLPIHFLRRYSKAAGAEDEHHTMSKYFIELASVDYEMATYRPSEIAAASLFLSLHLLNGNHRAGTGFNDRHWTPTLTFYSRYSAAHLRPITRLIAKLARDAPQAKLKAIYNKYQGSKFQKIALRTELTGALMDSIVGQSQRK
CG31550
  MAPPIT interaction score: 0.517
GstE2
  MAPPIT interaction score: 0.748
PAN3
  MAPPIT interaction score: 0.557
Rbp6
  MAPPIT interaction score: 0.383

B10: zetaTry (protein)
chain: MSSSWIVGLLAFLVSLVALTQGLPLLEDLDEKSVPDGRIVGGYATDIAQVPYQISLRYKGITTPENPFRHRCGGSIFNETTIVTAAHCVIGTVASQYKVVAGTNFQTGSDGVITNVKEIVMHEGYYSGAAYNNDIAILFVDPPLPLNNFTIKAIKLALEQPIEGTVSKVSGWGTTSPGGYSSNQLLAVDVPIVSNELCDQDYEDFGDETYRITSAMLCAGKRGVGGADACQGDSGGPLAVRDELYGVVSWGNSCALPNYPGVYANVAYLRPWIDAVLAGL
CG31600
  MAPPIT interaction score: 0.866

B11: RpS3A (protein)
chain: MAVGKNKGLSKGGKKGGKKKVVDPFSRKDWYDVKAPNMFQTRQIGKTLVNRTQGQRIASDYLKGRVFEVSLADLQKDIDPERSFRKFRLIAEDVQDRNVLCNFHGMDLTTDKYRSMVKKWQTLIEAIVEAKTVDGYLLRVFCIGFTAKDQQSQRKTCYAQQSQVRKIRARMTDIITNEVSGADLKQLVNKLALDSIAKDIEKSCQRIYPLHDVYIRKVKVLKKPRFDVSKLLELHGDGGGKSVEAVVSSEGAVIDRPEGYEPPVQEAV
CG32182
  MAPPIT interaction score: 0.147

B12: hth (protein)
chain: MAQPRYDDGLHGYGMDSGAAAAAMYDPHAGHRPPGLQGLPSHHSPHMTHAAAAAATVGMHGYHSGAGGHGTPSHVSPVGNHLMGAIPEVHKRDKDAIYEHPLFPLLALIFEKCELATCTPREPGVQGGDVCSSESFNEDIAMFSKQIRSQKPYYTADPEVDSLMVQAIQVLRFHLLELEKVHELCDNFCHRYISCLKGKMPIDLVIDERDTTKPPELGSANGEGRSNADSTSHTDGASTPDVRPPSSSLSYGGAMNDDARSPGAGSTPGPLSQQPPALDTSDPDGKFLSSLNPSELTYDGRWCRREWSSPADARNADASRRLYSSVFLGSPDNFGTSASGDASNASIGSGEGTGEEDDDASGKKNQKKRGIFPKVATNILRAWLFQHLTHPYPSEDQKKQLAQDTGLTILQVNNWFINARRRIVQPMIDQSNRAVYTPHPGPSGYGHDAMGYMMDSQAHMMHRPPGDPGFHQGYPHYPPAEYYGQHL
CG32425
  MAPPIT interaction score: 3.41
CG5327
  MAPPIT interaction score: 3.17
